For 28 compounds, inhibition results are on record in PubChem BioAssay AID777 (Sanford-Burnham Center for Chemical Genomics, 2007).

Each structure is given as a SMILES string. About 19,000 (20%) of roughly 96,000 compounds were called active. A selection follows. Unmarked numbers belong to inactive results.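 How the source made its calls: active means blocking of liver enzyme CYP2C9 beyond about 50% at 5 µM (limit read from the data); inactive means the rest.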

Sequence of Cytochrome P450 2C9 (Homo sapiens) (P11712 whole entry, looked up): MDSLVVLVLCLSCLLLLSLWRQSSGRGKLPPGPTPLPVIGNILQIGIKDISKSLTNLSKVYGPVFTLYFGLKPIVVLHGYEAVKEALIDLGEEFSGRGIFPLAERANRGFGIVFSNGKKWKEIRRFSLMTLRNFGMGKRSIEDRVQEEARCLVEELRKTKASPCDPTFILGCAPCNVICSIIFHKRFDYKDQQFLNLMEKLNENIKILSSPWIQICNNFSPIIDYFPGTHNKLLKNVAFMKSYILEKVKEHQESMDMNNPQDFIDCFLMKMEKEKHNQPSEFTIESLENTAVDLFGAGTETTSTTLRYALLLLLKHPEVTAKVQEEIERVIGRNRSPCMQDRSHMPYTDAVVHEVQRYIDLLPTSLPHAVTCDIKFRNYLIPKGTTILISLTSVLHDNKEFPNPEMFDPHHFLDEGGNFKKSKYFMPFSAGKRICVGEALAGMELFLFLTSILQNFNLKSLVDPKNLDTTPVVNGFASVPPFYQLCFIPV

This assay has as its target Cytochrome P450 2C9 (Homo sapiens) (UniProt P11712). Description: blockers of cytochrome P450 2C9 activity – biochemical, luminescence, ADME assay, primary screen (AID 777). The conditions noted are these: CYP2C9 Supersomes, luciferin-H conversion, at 5 µM, stronger effect = higher value.
Turning to `Cc1cc(-n2nc(C)cc2C)n2nc(C)c(-c3ccccc3)c2n1`, the inhibition was 25.1%.
For `CCc1ccc2oc(-c3ccc(N)cc3)nc2c1` the value was -59.8%; for `CCOC(=O)CSc1nnc(CNC(=O)Cc2ccccc2)n1-c1ccccc1OC`, 8.6%; for `O=C1CSC(c2cccc(F)c2)N1c1ccccc1F` (stereo not drawn), 3%.
Then `COc1ccc(CNc2ccc3c(c2)CCC3)cc1OC`, with 7.2%; and `COc1cccc(N2CCN(C(=O)Nc3ccc4c(c3)NC(=O)CO4)CC2)c1`, with 13%.
For `O=C(O)C1C2C=CC(C2)C1C(=O)N1CCN(CCO)CC1` (stereo not drawn), the inhibition was 10.3%.
For the compound `Cc1noc(C)c1S(=O)(=O)N(CC(=O)NCc1ccc(Cl)cc1)c1ccc2c(c1)OCO2`, the inhibition is 68.9% (active).
With `CCOc1cc(CO)ccc1OCC(=O)N1CCCCC1`, the inhibition was -19.8%.
Regarding `Cc1cccc(-n2nc3c(c2NC(=O)c2ccc(Br)o2)CSC3)c1C`, the inhibition is 72.3% (active).
For `COc1ccc(S(=O)(=O)Nc2ccc(F)cc2)c(C)c1C` the value was 66.9% (active).
Consider `CC1=C(C(=O)Nc2ccccc2)C(c2ccco2)C(C#N)=C(SCC(N)=O)N1` (stereo not drawn), for which the inhibition was 5.8%.
Take `Cc1ccc(S(=O)(=O)Nc2nc3ccccc3nc2N2CCc3ccccc3C2)cc1`: the inhibition was 96% (active).
As for `C=CCN(N=Nc1cccc([N+](=O)[O-])c1)c1cccc([N+](=O)[O-])c1`, the inhibition was 46.4%.
For `CC(C)Nc1nc(N(c2ccccc2)c2ccccc2)nc(-n2ccnc2)n1` the value was 29%; for `COC(=O)c1ccc(COC(=O)c2c(C)nn(Cc3ccccc3Cl)c2Cl)o1`, 83.3% (active).
For `O=C(Nc1cccc2cccnc12)c1cccc(N2C(=O)CCC2=O)c1` the value was -71.6%; for `CCOC(=O)c1ccc(NC(=O)CSc2nnc(COc3ccccc3OC)n2C)cc1`, 11.7%; for `CC(=O)Oc1ccc(C(C)=O)c2c1OCCO2`, -9.3%.
For `Cc1cc(N/C=C\C(=O)c2ccc(Cl)c(Cl)c2)no1`, the inhibition was 7.8%.
On to `Cc1ccc(NC(=O)NCC(c2cccnc2)N2CCOCC2)cc1` (stereo not drawn), for which the inhibition was 2.5%.
For the compound `CC(C)(C)c1cc2cccnc2n1Cc1ccccc1`, the inhibition was 0.7%.
As for `CCCNC(=O)N1CCN(C(=O)NCCC)CC1`, the inhibition is 2.7%.
Consider `CC(=O)Nc1ccc(NC(=O)c2sc3nc4c(c(-c5ccc(C)cc5)c3c2N)CCC4)cc1`, for which the inhibition was -4.6%.
For `CCOC(=O)c1nnn(-c2nonc2OC)c1-c1ccccc1` the value was 26.7%; for `O=C(O)C1CCN(S(=O)(=O)N2CCOCC2)CC1`, 3.6%.
Take `CCOc1ccc(-c2c(C)n([O-])c3c([n+]2=O)CCCC3)cc1`: the inhibition was -7.3%.
In the case of `O=C1Nc2c(Br)cc(Br)cc2C1(O)N1CCOCC1` (stereo not drawn), the inhibition was -200%.
